Measured values published in PMC8384837, “Expanding the binding specificity for RNA recognition by a PUF domain”.

What follows are sequences tested against PUM1 PUF domain R5-FRI (Homo sapiens, UniProt Q14671 828-1176, C1007F;Q1011I) (assay: yeast three-hybrid, YBZ-1, SC-Leu-His + 0.5 mM 3-AT, 4 days). Details: tags: N-Gal4 AD-HA kept; label: inside an RPR1-promoter hybrid RNA with tandem MS2 sites; ssRNA.
Procedure, shortened: (§1)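 Sequencing with Illumina followed PCR amplification of the repeat regions from transformants grown four days on SC-Leu (input) or SC-Leu-His + 0.5 mM 3-AT (selection). The transformants were strain YBZ-1 with a LexA–MS2 coat fusion and a HIS3 reporter, carrying Pumilio-1 PUF domain libraries and matching RNA elements. The interaction score is the log change in variant frequency from input to selection, computed in log2 with a pseudocount of 1 for absent variants.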
In the case of “GGCUAGAACUAGUGGAUCCCCCGGCGCCCGGCGGCUCGAGCCCGGGUAAGUGUCAAUAGUCUGCAUGCCGCCGGGCGCCAUGCCUGCAGGUCGACUCUAGAAAACAUG”, the binding signal is reported as 2.41 log2 enrichment (interaction score).
With “GGCUAGAACUAGUGGAUCCCCCGGCGCCCGGCGGCUCGAGCCCGGGUAAGUGUUAAUAGUCUGCAUGCCGCCGGGCGCCAUGCCUGCAGGUCGACUCUAGAAAACAUG” the binding signal was 1.47 log2 enrichment (interaction score).
In the case of “GGCUAGAACUAGUGGAUCCCCCGGCGCCCGGCGGCUCGAGCCCGGGUAAGUGUAAAUAGUCUGCAUGCCGCCGGGCGCCAUGCCUGCAGGUCGACUCUAGAAAACAUG”, the binding signal is reported as 1.55 log2 enrichment (interaction score).

Each sequence was assayed against PUM1 PUF domain R2-LWE (Homo sapiens, UniProt Q14671 828-1176, N899L;Y900W;Q903E) in the same assay as above. Details: tags: N-Gal4 AD-HA kept; label: inside an RPR1-promoter hybrid RNA with tandem MS2 sites; ssRNA.
Procedure, shortened: as §1
“GGCUAGAACUAGUGGAUCCCCCGGCGCCCGGCGGCUCGAGCCCGGGUAAGUGUAAAAAGUCUGCAUGCCGCCGGGCGCCAUGCCUGCAGGUCGACUCUAGAAAACAUG” was tested, and the binding signal was 7.67 log2 enrichment (interaction score).
For “GGCUAGAACUAGUGGAUCCCCCGGCGCCCGGCGGCUCGAGCCCGGGUAAGUGUAAAUAGUCUGCAUGCCGCCGGGCGCCAUGCCUGCAGGUCGACUCUAGAAAACAUG”, the binding signal was 4.67 log2 enrichment (interaction score).
“GGCUAGAACUAGUGGAUCCCCCGGCGCCCGGCGGCUCGAGCCCGGGUAAGUGUAAAGAGUCUGCAUGCCGCCGGGCGCCAUGCCUGCAGGUCGACUCUAGAAAACAUG” was tested, and the binding signal was 6.63 log2 enrichment (interaction score).
